Source: PubChem
This is one part of a sample in which hits are shown more often than they occur.
Pf Dd2 growth: Plasmodium falciparum Dd2 growth inhibition; P. falciparum Dd2 growth, SYBR Green, 72 h; Potency, µM (doses to about 28.9 µM), for the others: at the top dose activity, negative = inhibition, most hits filed as inhibitors; actives 4.3% (n = 120,000); active means well fitted inhibition curve with a large enough effect;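 further: plate controls were DMSO vehicle for no effect and reference drug for full effect; nearly all actives have a fitted effect of over 65% in size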
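Readout: SYBR Green fluorescence, 485 nm excitation, 535 nm emission, after ~16 h lysis at 37C. Before that, Dd2-infected red cells (2.5% hematocrit) grew 72 h with compound, 29 uM top final concentration.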
* = called active by the depositor; [ ] = remark or other dose. Potency means the concentration at half of the fitted maximal effect.

What do the screens show for `CN(C)CCC(=O)N1Cc2ccccc2CC2(CCCN2C)C1` (centres undefined)?
Pf Dd2 growth: 2%

Results for O=C(NCc1nncn1C1CCCCC1)C1CNCCO1 (centres undefined) ?
Pf Dd2 growth: -9%

Results for COc1ccc(CN2C=C(C(=O)OCc3noc(-c4ccc(C)cc4)n3)C(C)=NS2(=O)=O)cc1 ?
Pf Dd2 growth: 11µM*

How did COc1ccc(-c2noc([C@@H](C)NS(=O)(=O)CC(C)C)c2C(=O)O)cc1 do in these assays?
Pf Dd2 growth: 20%[44.1 µM]

Results for Cn1cc(-c2cc(=O)c3ccnc(NC4CCOCC4)c3o2)cn1 ?
Pf Dd2 growth: -27%[44.1 µM]

How did COC[C@H]1CCCN1Cc1cn(-c2ccccc2C)nc1-c1ccc(OC)c(F)c1 do in these assays?
Pf Dd2 growth: inactive

What do the screens show for `C[C@H]1CN(C(=O)CCCc2ccccc2)C[C@@H]1c1nc(-c2ccccc2)no1`?
Pf Dd2 growth: inactive

Results for O=C(c1cn2cc(-c3ccccc3Cl)n(CC3CC3)c(=O)c2n1)N1CC[C@@H](O)C1 ?
Pf Dd2 growth: inactive

How did Cc1ccoc1C(=O)N1C[C@@H](COc2ccccc2)[C@H](C(N)=O)C1 do in these assays?
Pf Dd2 growth: -22%

Results for O=C(Cc1cccc(Cl)c1)N1CCC(n2cc(-c3nc(-c4ccccc4)no3)nn2)C1 (centres undefined) ?
Pf Dd2 growth: 138%

What do the screens show for `Cc1nnsc1C(=O)N[C@H]1CCN(C(=O)c2ccco2)[C@H](C(=O)N[C@H](Cc2ccccc2)C(N)=O)C1`?
Pf Dd2 growth: -4%

Results for COc1ccc(C(=O)N2CCCC(c3nn(-c4ccccc4)c(=O)[nH]3)C2)cc1 (centres undefined) ?
Pf Dd2 growth: inactive

How did CC(C)c1noc(C2CCCN(C(=O)NC(C)(C)C)CCC(=O)NCC2)n1 (centres undefined) do in these assays?
Pf Dd2 growth: -26%

How did CCN1CCN(c2ccc(-c3nc(CCCc4ccccc4)no3)cn2)CC1 do in these assays?
Pf Dd2 growth: 10µM*

What do the screens show for `CCOc1ccc(-n2c(SCC(=O)Nc3ccc4c(c3)OCCO4)nc3c([nH]c4ccccc43)c2=O)cc1`?
Pf Dd2 growth: inactive

What do the screens show for `COc1ccc(CCC(=O)N2CCC3(CC2)CC(Cc2nc(-c4cnccn4)no2)CCO3)cc1` (centres undefined)?
Pf Dd2 growth: inactive

How did CCOc1ccccc1NC(=O)N1CCCC(c2noc(COc3ccccc3)n2)C1 (centres undefined) do in these assays?
Pf Dd2 growth: 5.6µM*

How did COc1cccc(NC(=O)O[C@@H]2CC[C@]3(C)C(CC[C@@H](O)[C@H]3CC(=O)NCc3ccccc3OC)[C@]2(C)CO)c1 (some centres undefined) do in these assays?
Pf Dd2 growth: inactive

What do the screens show for `COc1cc2c(cc1OC)C(COc1ccccc1OC)N(C(=O)c1ccc(S(=O)(=O)N3CCCC3)cc1)CC2` (centres undefined)?
Pf Dd2 growth: 11µM*

How did O=C(Nc1ccc2ncnc(N3CCCCC3)c2c1)c1cc(F)ccc1F do in these assays?
Pf Dd2 growth: inactive

How did COc1ccccc1CCC(=O)N1CCC(Cc2nncn2C)CC1 do in these assays?
Pf Dd2 growth: -8%

How did CN1CCOc2c(C(=O)NCCC(N)=O)cc(-c3ccccc3F)cc21 do in these assays?
Pf Dd2 growth: -8%[44.1 µM]

Results for c1cncc(-c2ccnc(NCCCN3CCCc4ccccc43)n2)c1 ?
Pf Dd2 growth: 11µM*

Results for Cn1nccc1C(O)c1cc2n(n1)CCN(CC(=O)N1CCOCC1)C2 (centres undefined) ?
Pf Dd2 growth: -6%

What do the screens show for `O=C(c1ccc2nc[nH]c2c1)N1CCC(c2nc(-c3ccccc3)no2)C1` (centres undefined)?
Pf Dd2 growth: 17%[5.79 µM]

How did O=C1[C@@H]2C[C@@H](CN2Cc2ccnc3ccccc23)Oc2ccccc2N1CC1CC1 do in these assays?
Pf Dd2 growth: -13%[44.1 µM]

What do the screens show for `Fc1ccc(CNC[C@H]2Cn3c(-c4ccc(F)cc4)cnc3CO2)cc1`?
Pf Dd2 growth: -15%[44.1 µM]

How did Cc1c[nH]c(C(=O)N2CCCC(CCc3cccc(C(F)(F)F)c3)C2)c1 (centres undefined) do in these assays?
Pf Dd2 growth: -22%

What do the screens show for `CCN1c2cc(C(=O)NC3CCCC3)ccc2C(=O)N2CCCCCC21` (centres undefined)?
Pf Dd2 growth: inactive

What do the screens show for `CN(Cc1ccccc1)C1CCOC2(CCN(C(=O)NC3CCCC3)CC2)C1` (centres undefined)?
Pf Dd2 growth: 6.3µM*

Results for CCn1cc(C(=O)NCc2ccccc2OC)c(=O)c2cc(S(=O)(=O)N3CCCCC3)ccc21 ?
Pf Dd2 growth: 10µM*

What do the screens show for `Cc1ccc2c(c1)c(=O)c(C(=O)c1ccccc1)cn2Cc1ccccc1F`?
Pf Dd2 growth: 13µM*

Results for Cc1ccc2nc(-c3ccco3)c(Nc3ccc4c(c3)OCCO4)n2c1 ?
Pf Dd2 growth: -5%

Results for CCn1cc(S(=O)(=O)NCCc2ncc(C)n2Cc2ccc(F)cc2)cn1 ?
Pf Dd2 growth: 6.3µM*

What do the screens show for `COc1ccc(OCc2cc(C(=O)N(C)CCCO)n[nH]2)c(Cl)c1`?
Pf Dd2 growth: -17%

How did Cc1ccc(-c2noc([C@@H]3C[C@H](NC(=O)Nc4ccc(Cl)cc4)CN3C)n2)cc1 do in these assays?
Pf Dd2 growth: -8%[44.1 µM]

What do the screens show for `COCC1CN(C(C)=O)CC12CCN(C(=O)CCCc1ccccc1)CC2` (centres undefined)?
Pf Dd2 growth: inactive
